This is a sample that favours compounds with a hit; in the whole collection about 6.5% have one here.
Autofluor 339: intrinsic fluorescence of library compounds, ex339/em460 – biochemical, MLSMR library, data from DPM-DC assay, artefact control, profiling panel; fluorescence fold increase at 10 µM; compound autofluorescence, ex339/em460 nm, NADH buffer; hits give high values; 1 = no-compound wells, NADH background; 5.5% of 65,000 active;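 active = at 10 µM, mean starting fluorescence two-fold or more over control wells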;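 note: signal is the first read of a kinetic run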
Spn PMK inh: S. pneumoniae PMK inhibition | purified PMK, PK/LDH-coupled NADH absorbance 340 nm | 0.49% of 65,000 active | inhibition, % at 10 µM;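 active = top-ranked compounds by inhibition in the single 10 µM screen, taking a fixed number of the strongest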;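 note: 0% = full reaction with DMSO carrier and 100% = background rate without enzyme reaction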
A340 absorber: compound absorbs light at 340 nm; compound absorbance at 340 nm, fold over control; fold change at 10 µM; 65,000 tested, under 10 active;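 active = at 10 µM dose, initial 340 nm absorbance at least 2 fold that of control wells; inactive = change under 2 fold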;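 note: initial absorbance extrapolated from kinetic A340 decline of NADH oxidation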
Spn DPM-DC inh: blocks S. pneumoniae diphosphomevalonate decarboxylase; calls only at 10 µM; 0.49% of 65,000 active; purified DPM-DC, PK/LDH coupled NADH fluorescence;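 active = the 320 compounds with the highest percent inhibition in the single-dose primary screen, excluding strongly autofluorescent ones, cut at about 32% in these data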;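 note: kinetic rate of NADH fluorescence loss reporting ADP formed by the decarboxylase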
MK inhibit: blocks S. pneumoniae mevalonate kinase | purified MK, PK/LDH-coupled NADH absorbance 340 nm | inhibition, % at 10 µM | 0.48% of 65,000 active | AID 555;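 active = ranked among the strongest by inhibition in the single 10 µM screen, a fixed top-ranked set picked for dose follow-up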
NADH coupling: blocks coupling enzymes of NAD/NADH assays. coupled PK/LDH NADH assays, four targets. 0.02% of 65,000 active. IC50, µM (titrated, usually from 10 µM), inactives show at the top dose inhibition;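 active = single-dose screening hits from any of four coupled enzyme assays that gave an IC50 when retested across doses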;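 note: the DPM-DC format reads NADH fluorescence rather than 340 nm absorbance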
* marks the source's active call; other numbers are inactive results.

CCC1=NC(c2ccccc2OC)N(O)C1(C)C (stereo not given) was read as Autofluor 339 1.1, Spn PMK inh 0, A340 absorber 1.1, Spn DPM-DC inh inactive, MK inhibit 0 and NADH coupling 0%.
Screening O=C(NCC1CCCO1)c1ccc2c(=O)n(CCc3ccccc3)c(=O)[nH]c2c1 (stereo not given) returned Autofluor 339 1.4, Spn PMK inh 20, A340 absorber 1.1, Spn DPM-DC inh inactive, MK inhibit 4 and NADH coupling 9%.
Screening Cc1noc(C)c1S(=O)(=O)N(CCc1ccccc1)Cc1ccccc1 returned Autofluor 339 1.1, Spn PMK inh 12, A340 absorber 1, Spn DPM-DC inh inactive, MK inhibit 0 and NADH coupling 4%.
`CC(C)Nc1oc(-c2cccc3ccccc23)nc1C#N` gave Autofluor 339 3.8*, Spn PMK inh 2, A340 absorber 1.1, MK inhibit 3 and NADH coupling 3%.
For C=C(C)CSc1nc(N)c2c(C)c(C)sc2n1 the results were Autofluor 339 1.1, Spn PMK inh 8, A340 absorber 1, Spn DPM-DC inh inactive, MK inhibit 7 and NADH coupling 5%.
For CCS(=O)(=O)NCc1csc(C)n1 the results were Autofluor 339 1.1, Spn PMK inh 13, A340 absorber 0.97, Spn DPM-DC inh inactive, MK inhibit 4 and NADH coupling 6%.
Cn1c(C(=O)NCCCN2CCCC2=O)cc2c(=O)n3ccccc3nc21 was read as Autofluor 339 4.9*, Spn PMK inh 12, A340 absorber 1.1, MK inhibit 9 and NADH coupling 11%.
For COC(=O)CC(=O)CSc1nc2c(cc1C#N)CCC2 the results were Autofluor 339 3.8*, Spn PMK inh 0, A340 absorber 1.1, MK inhibit 2 and NADH coupling 1%.
`CCN1CCN(c2oc(-c3ccc(OC)cc3)nc2C#N)CC1` gave Autofluor 339 3.8*, Spn PMK inh 0, A340 absorber 1.1, MK inhibit 2 and NADH coupling 1%.
Screening COc1ccccc1-c1nc(C#N)c(NCc2ccc(F)cc2)o1 returned Autofluor 339 3.9*, Spn PMK inh 12, A340 absorber 1, MK inhibit 12 and NADH coupling 12%.
`CCOc1ccc(S(=O)(=O)NCCC(=O)OC(C)C(=O)N2CCc3ccccc32)cc1` (stereo not given) gave Autofluor 339 1, Spn PMK inh 20, A340 absorber 1, Spn DPM-DC inh inactive, MK inhibit 0 and NADH coupling 7%.
Screening COc1cc2nc(N3CCNCC3)nc(N)c2cc1OC returned Autofluor 339 4*, Spn PMK inh 1, A340 absorber 1.1, MK inhibit 9 and NADH coupling 5%.
Screening CCCNc1ncccc1C(N)=O returned Autofluor 339 3.4*, Spn PMK inh 10, A340 absorber 1, MK inhibit 2 and NADH coupling 6%.
CCOC(=O)COc1ccc(C(=O)NC2CCCCC2)cc1 was read as Autofluor 339 1.1, Spn PMK inh 4, A340 absorber 1, Spn DPM-DC inh inactive, MK inhibit 7 and NADH coupling 4%.
For O=C(CSc1nnc2scc(-c3ccccc3)n12)N1CCN(Cc2ccccc2)CC1 the results were Autofluor 339 1.1, Spn PMK inh 12, A340 absorber 1, Spn DPM-DC inh inactive, MK inhibit 3 and NADH coupling 2%.
CC(C)C(NS(=O)(=O)c1cccs1)C(=O)NCc1ccc2c(c1)OCO2 (stereo not given) was read as Autofluor 339 1.2, Spn PMK inh 0, A340 absorber 1, Spn DPM-DC inh inactive, MK inhibit 10 and NADH coupling 3%.
COc1ccc(OC)c2c(C)cc(N3CCN(C(=O)c4ccc(F)cc4)CC3)nc12 was read as Autofluor 339 2.9*, Spn PMK inh 4, A340 absorber 1.1, Spn DPM-DC inh inactive, MK inhibit 3 and NADH coupling 6%.
CCc1nc2ccccc2n1Cc1cc(=O)n2cc(C)ccc2n1 was read as Autofluor 339 3.4*, Spn PMK inh 16, A340 absorber 1.1, Spn DPM-DC inh inactive, MK inhibit 0 and NADH coupling 10%.
For O=C(C1CCCCC1)N1CCC(c2nc3c(nnn3Cc3ccccc3Cl)c(=O)[nH]2)CC1 the results were Autofluor 339 1.1, Spn PMK inh 10, A340 absorber 1, Spn DPM-DC inh active, MK inhibit 9 and NADH coupling 6%.
CC(C)c1ccc2oc(-c3cc(N)ccc3O)nc2c1 was read as Autofluor 339 1.2, Spn PMK inh 0, A340 absorber 1.1, Spn DPM-DC inh inactive, MK inhibit 0 and NADH coupling 0%.
`CCOC(=O)C1=C(N)OC2=C(C(=O)CCC2)C1c1cccnc1` (stereo not given) gave Autofluor 339 1.1, Spn PMK inh 0, A340 absorber 1, Spn DPM-DC inh inactive, MK inhibit 12 and NADH coupling 4%.
For O=C(NCCN1CCN(c2ccccc2F)CC1)c1cccn2c(=O)c3ccccc3nc12 the results were Autofluor 339 3.1*, Spn PMK inh 18, A340 absorber 0.99, Spn DPM-DC inh inactive, MK inhibit 2 and NADH coupling 12%.
`CCOC(=O)c1cc2c(=O)n(C)c3ccccc3c2s1` gave Autofluor 339 2.8*, Spn PMK inh 14, A340 absorber 1, Spn DPM-DC inh active, MK inhibit 6 and NADH coupling 21%.
Screening COCCCn1cnc2c(c1=O)c1nc3ccccc3nc1n2-c1ccccc1 returned Autofluor 339 3.1*, Spn PMK inh 11, A340 absorber 1.1, Spn DPM-DC inh inactive, MK inhibit 6 and NADH coupling 11%.
`COc1cc2c(N3CCOCC3)cc(O)c(CC(=O)Nc3ccccc3)c2cc1OC` gave Autofluor 339 3.1*, Spn PMK inh 10, A340 absorber 1, MK inhibit 5 and NADH coupling 4%.
Screening N#Cc1nc(COc2ccccc2)oc1NCCN1CCOCC1 returned Autofluor 339 1.1, Spn PMK inh 17, A340 absorber 1, Spn DPM-DC inh inactive, MK inhibit 5 and NADH coupling 4%.
`COc1cc2[nH]c3c(=O)n(CCN(C(C)C)C(C)C)cnc3c2cc1OC` gave Autofluor 339 2.5*, Spn PMK inh 9, A340 absorber 1, MK inhibit 0 and NADH coupling 3%.
`O=C(Nc1ccc2oc(-c3ccncc3)nc2c1)c1cccs1` gave Autofluor 339 2, Spn PMK inh 5, A340 absorber 1, MK inhibit 4 and NADH coupling 2%.
For COc1ccc(-c2nnn(CC(=O)c3ccccc3)n2)cc1OC the results were Autofluor 339 1.1, Spn PMK inh 11, A340 absorber 1, Spn DPM-DC inh inactive, MK inhibit 1 and NADH coupling 4%.
`COc1ccc(-c2ccc(-c3nnc(-c4ccncc4)o3)cc2)cc1` gave Autofluor 339 2.4*, Spn PMK inh 15, A340 absorber 1, Spn DPM-DC inh active, MK inhibit 12 and NADH coupling 9%.
